# Screens from PubChem BioAssay.
# ELG1 genotoxic: inducers of genotoxicity in HEK293T ELG1-luciferase cells. HEK293T ELG1-luciferase reporter, luminescence, 16 h. Potency, µM (highest dose often 46 µM), for the others: at the highest dose activity change, positive = activation, most hits filed as activators. actives 1.3% (n = 330,000). AID 504466; also: % of control where 0% means no effect; nearly all actives have a fitted effect of over 60% in size
#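 ELG1-luciferase HEK293T cells, 2,000/well; compound pinned in; 16 hr, 37 °C, 5% CO2; ONE-Glo, 30 min RT; luminescence on CCD imager.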
# ELG1 DNA repair: inhibitors of ELG1-dependent DNA repair in HEK293T cells | AID 504467 | actives 2.3% (n = 330,000) | HEK293T ELG1-luciferase reporter, luminescence, 16 h; DNA damage induced by 5-fluorouridine | Potency, µM (doses to about 46.1 µM), for inactives: at the highest dose activity change, negative = inhibition, usual class: inhibitors; also: % is scaled to controls: 0 for no effect and ±100 for the full control effect; nearly all actives have a fitted effect of over 55% in size
#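 Quantitative HTS, concentration-response format. 2,000 cells/well co-treated with 5-fluorouridine and compound, 16 hr in 5% CO2 at 37 °C; ONE-Glo luminescence read after 30 min.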
# NPC1 promoter act: activates the NPC1 promoter. Potency, µM (highest dose often 9.22 µM), without a hit: at the top dose activation, usual class: activators. actives 2.4% (n = 320,000). Huh7 NPC1 promoter luciferase reporter, 24 h; also: % of control where 0% means no effect; nearly all actives have a fitted effect of over 60% in size
#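 Luciferase expression driven by the NPC1 promoter was measured in stably transfected Huh7 cells after a 24 h compound incubation, using a luciferase reagent and a luminescence read.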
# FLuc counter: firefly luciferase modulation, counter-screen for miR-21 project | P08659 | purified FLuc, Km substrates, luminescence inhibition | Potency, µM (highest dose often 57.5 µM), inactives show at the highest dose activity change, negative = inhibition, hits mostly inhibitors | actives 6.9% (n = 360,000) | AID 588342;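 also: plate controls were vehicle for no effect and reference inhibitor for full effect; nearly all actives have a fitted effect of over 55% in size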
# Target sequence (P08659 whole entry, looked up): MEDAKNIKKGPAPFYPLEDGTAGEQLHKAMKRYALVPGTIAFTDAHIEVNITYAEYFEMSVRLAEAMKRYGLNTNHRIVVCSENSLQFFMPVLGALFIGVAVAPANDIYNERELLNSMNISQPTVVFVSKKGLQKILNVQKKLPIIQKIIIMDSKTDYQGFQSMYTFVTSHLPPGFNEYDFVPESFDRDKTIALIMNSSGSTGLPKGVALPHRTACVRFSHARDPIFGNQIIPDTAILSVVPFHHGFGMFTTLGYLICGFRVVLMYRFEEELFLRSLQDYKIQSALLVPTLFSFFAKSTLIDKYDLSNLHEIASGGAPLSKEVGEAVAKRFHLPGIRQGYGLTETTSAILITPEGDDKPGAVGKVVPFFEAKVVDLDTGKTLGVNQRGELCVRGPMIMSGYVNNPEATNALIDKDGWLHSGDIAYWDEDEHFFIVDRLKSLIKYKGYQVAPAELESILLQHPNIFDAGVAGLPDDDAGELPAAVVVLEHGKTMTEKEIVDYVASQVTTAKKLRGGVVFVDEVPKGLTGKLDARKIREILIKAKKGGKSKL
#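 Biochemical qHTS of compounds, final roughly 60 µM downward over six points, against 10 nM purified firefly luciferase using Km concentrations of substrates (10 uM D-luciferin, 10 uM ATP) in Tris acetate pH 7.5 buffer; luminescence output.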
# Rab9 prom act: activates the Rab9 promoter; Huh7 Rab9 promoter-luciferase reporter, luminescence, 24 h; Potency, µM (series often up to 9.22 µM), for inactives: at the highest dose activation, negative = inhibition, actives largely listed as activators; actives 2.8% (n = 320,000); also: % of control where 0% means no effect; nearly all actives have a fitted effect of over 60% in size
#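 Stable Rab9-luc Huh7, 1500 cells/well, 2 h settle; cmpd in DMSO, 24 h, 37 °C/5% CO2; luciferase reagent 10 min RT; luminescence.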
# SMN2 splice enh: enhancers of SMN2 splice variant expression; actives 2.8% (n = 210,000); HEK293 SMN2-luciferase splicing reporter, luminescence, 30-36 h; Potency, µM (doses to about 46.1 µM), inactives show top-dose activity change, positive = activation, usual class: activators; AID 1458; also: % of control where 0% means no effect; nearly all actives have a fitted effect of over 55% in size
#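 HEK293 cells carry an SMN2 minigene-luciferase reporter in which exon 7 inclusion puts luciferase in frame. Cells were seeded at 2000 cells/well, attached for 10-12 hours, then exposed to compounds for 30-36 hours at 37C before ONE-Glo luminescence.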
# * hit, by the source's call; ? = inconclusive; nt = not tested or not shown. Hits are enriched below; roughly 9.3% of the tested compounds scored in any of these assays. Calls follow the shape of the dose curve; as a rule, active = well fitted curve in the direction sought with a large enough effect; inconclusive = small, poorly fitted or top-dose-only effect, or another doubt; inactive = no such curve, though single readings can be large; an effect the other way counts as inactive or inconclusive. Potency is read from the fitted curve at half-maximal effect.
SMILES,ELG1 genotoxic,ELG1 DNA repair,NPC1 promoter act,FLuc counter,Rab9 prom act,SMN2 splice enh
CCCOc1ccc(C(=O)Nc2ccc(NC(=O)c3cccc(Cl)c3)cc2)cc1,nt,nt,nt,0%,nt,8%
COc1ccc(-c2cc(C(=O)NCC(C)C)no2)cc1,2.6µM*,?,1.4µM*,2.4µM*,0.71µM*,11µM*
COc1cccc(N2CCN(C(=O)c3cc(-c4ccccc4)nc4c3cnn4C(C)C)CC2)c1,-6%,12µM*,nt,nt,nt,nt
Cc1cc(C)c2nc(N3CCC(C(=O)N4CCN(c5ncccn5)CC4)CC3)sc2c1,-17%,?,0%,-17%,-1%,-22%
O=C(c1cc(-c2ccncc2)nc2ccccc12)N1CCOCC1,-4%,?,-9%,-1%,3%,nt
COc1ccc(-c2cc(C(=O)N3CCC3)c3ccccc3n2)cc1OC,3%,?,1%,3%,-2%,nt
CCN1C(=O)/C(=C\c2cn(CCC#N)nc2-c2ccc(F)cc2)SC1=S,-1%,15µM*,-4%,1%,-2%,-4%
Cc1ccc(NS(=O)(=O)c2cc(C(=O)NCc3ccccn3)ccc2Cl)cc1C,-1%,3%,0%,-1%,-5%,-4%
COCc1nn2c(N)c(C#N)cnc2c1-c1ccccc1,18%,-7%,-2%,13µM*,-1%,29%
COc1cc(OC)cc(-c2nnc(SCc3c(F)cccc3Cl)o2)c1,?,?,3.2µM*,?,3.5µM*,21%
O=C(Cc1ccccc1)Nc1nccs1,0%,1%,1%,-1%,3%,nt
CCOc1ccc(C2=NNC(c3cccs3)=Nc3ccc(OC)cc32)cc1OCC,-2%,?,-7%,2%,1%,13%
COc1cccc2nc3cc(C)c(C)cc3nc12,1.5µM*,?,0.89µM*,0.76µM*,0.89µM*,nt
C=CCn1c(C)cc(C(=O)CSc2nnc(NCc3ccccc3)s2)c1C,13%,26%,7%,17µM*,11%,3%
Cc1cc(C)n(CC(O)Cn2c3ccccc3c3ccccc32)n1 (stereo unspecified),-2%,?,0%,2%,-5%,13µM*
O=C(CSCc1ccccc1)Nc1ccc(F)cc1F,6%,0%,-3%,1%,0%,0%
NC(=O)c1nsc(C(=O)N(c2ccccc2)C(C(=O)NC2CCCC2)c2ccc3ncccc3c2)c1N (stereo unspecified),-16%,?,2%,0%,-4%,nt
COC(C(=O)Nc1ccc(C(N)=O)cc1)c1ccccc1 (stereo unspecified),-2%,-11%,1%,4%,-8%,16µM*
CCc1ccc(C(=O)Nc2cccc(-c3nc4cc(C(C)C)ccc4o3)c2)cc1,nt,nt,nt,2.7µM*,nt,-5%
CCOC(=O)c1cccc(NC(=O)CCc2nc(-c3ccccc3F)no2)c1,1%,-8%,-5%,7%,-2%,-23%
COc1ccc2nc(NCCNC(=S)NCCCN3CCOCC3)c(C#N)cc2c1,2%,?,0%,-5%,4%,-31%
N#CCC(=O)Nc1ccc(C(=O)Nc2ccc3c(c2)OCO3)cc1,17%,0%,14%,?,26%,nt
Cc1ccc(C)c(OCCn2cc(/C=C(/C#N)C(=O)NCC3CCCO3)c3ccccc32)c1 (stereo unspecified),-7%,15µM*,-7%,-2%,-6%,-23%
Cc1ccc(CNC(=O)c2cc3c(-c4ccc(Cl)cc4)nn(C)c3s2)o1,-17%,16µM*,-18%,4%,-12%,-43%
COc1ccc(C(=O)Nc2nnc(SCC(=O)NCC3CCCO3)s2)cc1OC (stereo unspecified),24%,3%,21%,12µM*,15%,nt
COc1ccc(S(=O)(=O)c2c(O)c3ccc(C(=O)Nc4ccccc4)cc3[nH]c2=O)cc1,-1%,1%,-1%,?,-2%,nt
Cc1cc(CN(C)C(=O)c2ccc3nc(Cc4ccccc4F)oc3c2)on1,-3%,-1%,2.8µM*,?,3.2µM*,nt
